Compounds without any hit were thinned out: in the full panel of roughly 83,000, 20% have a hit.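 Activity criterion: percent growth below 10, measured after cells in 96-well plates were exposed to a single compound concentration for 48 hours.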 Unmarked numbers belong to inactive results. Activity calls are given as the source filed them.
What was measured:
Test in all cases: NCI-60 one-dose screen, 48 h (100 = growth as untreated, 0 = no growth, -100 = all killed)
Details in all cases: 10 µM unless noted
SK-MEL-2 melanoma = test system: SK-MEL-2 melanoma
SN12C renal = test system: SN12C renal
UO-31 renal = test system: UO-31 renal
TK-10 renal = test system: TK-10 renal
ACHN renal = test system: ACHN renal
CAKI-1 renal = test system: CAKI-1 renal
A498 renal = test system: A498 renal
CCRF-CEM leukemia = test system: CCRF-CEM leukemia
SR leukemia = test system: SR leukemia
RPMI-8226 leukemia = test system: RPMI-8226 leukemia
OVCAR-8 ovarian = test system: OVCAR-8 ovarian
OVCAR-5 ovarian = test system: OVCAR-5 ovarian
OVCAR-4 ovarian = test system: OVCAR-4 ovarian
SK-OV-3 ovarian = test system: SK-OV-3 ovarian
IGROV1 ovarian = test system: IGROV1 ovarian
OVCAR-3 ovarian = test system: OVCAR-3 ovarian
HS 578T breast = test system: HS 578T breast
NCI/ADR-RES ovarian = test system: NCI/ADR-RES ovarian
MOLT-4 leukemia = test system: MOLT-4 leukemia
EKVX NSCLC = test system: EKVX NSCLC

| SMILES | growth (SK-MEL-2 melanoma) | growth (SN12C renal) | growth (UO-31 renal) | growth (TK-10 renal) | growth (ACHN renal) | growth (CAKI-1 renal) | growth (A498 renal) | growth (CCRF-CEM leukemia) | growth (SR leukemia) | growth (RPMI-8226 leukemia) | growth (OVCAR-8 ovarian) | growth (OVCAR-5 ovarian) | growth (OVCAR-4 ovarian) | growth (SK-OV-3 ovarian) | growth (IGROV1 ovarian) | growth (OVCAR-3 ovarian) | growth (HS 578T breast) | growth (NCI/ADR-RES ovarian) | growth (MOLT-4 leukemia) | growth (EKVX NSCLC) |
| --- | --- | --- | --- | --- | --- | --- | --- | --- | --- | --- | --- | --- | --- | --- | --- | --- | --- | --- | --- | --- |
| COc1ccc(S(=O)(=O)Nc2cc(/C=C\c3cc(OC)c(OC)c(OC)c3)cc(OC)c2OC)cc1 | 18.3% | 23.3% | 21% | 64.9% | 26.4% | 22.9% | -11.5% (active) | 13.7% | 9.7% (active) | 10.2% | 7.61% (active) | 46.8% | 55.7% | 20.6% | 19.9% | 3.36% (active) | 21.1% | 11.3% |  |  |
| CC(C)CC1NC(C)(C)CO1 (stereo not drawn) | 113% | 112% | 90.2% | 96.4% | 113% | 92.5% |  | 102% | 124% | 103% | 105% | 114% | 111% | 110% | 112% | 106% | 142% | 104% | 124% |  |
| CC(C)(C)c1[nH]nc2c1C(c1cc3ccccc3[nH]c1=O)Nc1cc(C(=O)Nc3ccc(Cl)cc3)ccc1N2 (stereo not drawn) | 77.9% | 71.1% | 83.8% | 105% | 84.2% | 94.9% | 66.3% |  | 65.4% | 42.5% | 75.3% | 114% | 32.5% | 90.6% | 59.6% | 58.4% | 52.6% | 95.3% | 18.5% |  |
| COc1ccc(S(=O)(=O)n2ccc(-c3ccc4c(c3)CCC(C)(C)O4)n2)cc1OC | 56.2% | 83.1% | 68.5% | 72.1% | 78% |  | 52.8% | 82.2% | 60.2% | 59% | 74.6% | 105% | 46% |  | 84.3% | 70.9% | 91.5% | 56.5% | 63.8% |  |
| COc1cc(-c2nn(-c3cccc(NC(=O)Nc4cccc(C(F)(F)F)c4)c3)cc2-c2ccncc2)ccc1Cl | -71.2% (active) | 7.22% (active) | 7.94% (active) | 2.65% (active) | 6.54% (active) |  | -5.17% (active) | -9.68% (active) |  | -14.8% (active) |  | 28.2% |  | 4.13% (active) | 14% | -42% (active) | -13.7% (active) | -11.9% (active) | -26.3% (active) |  |
| COc1cc(-c2nn(-c3cccc(NC(=O)c4ccc(Cl)c(C(F)(F)F)c4)c3)cc2-c2ccncc2)ccc1Cl | 18.9% | 57.3% | 37.1% | 69.5% | 39.1% |  | 11.8% | 12.4% |  | 25.4% | 38.9% | 91.3% | 66% | 64.3% | 48.9% | 19.5% | 34.7% |  | 20.3% |  |
| Cc1nn(-c2ccc(Cl)cc2)c2ncnc(N/N=C/c3cccc([N+](=O)[O-])c3)c12 | 99% | 101% | 72.3% | 93.3% | 108% |  | 85.5% | 20.5% | 51.3% | 66.3% | 99.7% | 106% | 94.5% | 104% | 94.7% | 8.17% (active) | 99.3% | 105% | 15.4% |  |
| O=[N+]([O-])c1ccc(/C=C/C2(CCl)OCCO2)cc1 | 91.7% | 102% | 95.3% | 103% | 116% |  | 113% | 62.4% | 1.55% (active) | 68.5% |  | 111% |  | 103% |  | 112% | 109% | 98.8% | 45.8% |  |
| Cc1c(C(=N)C(C#N)C#N)c(=N)oc2c1ccc1ccccc12 | 26.6% | 88.7% | 85.5% | 121% | 86.4% |  | 85.2% | 66.1% | 26.1% | 44.7% | 80.8% | 104% | 95.3% | 104% | -2.09% (active) | 95.5% | 69.8% | 83.8% | 64.3% |  |
| C=C1C(=O)O[C@H]2[C@H]1CC/C(COC(=O)NCc1ccccc1OC)=C\CC[C@@]1(C)O[C@@H]21 | 60.6% | 23.4% | 22% | 20.6% | 6.65% (active) |  | 67.1% | 6.8% (active) |  | 25.7% | 10.5% | 73% | 41.7% | 85.8% |  | -1.44% (active) | 40.1% | 86% |  |  |
| N#Cc1c(-c2ccccc2)nc(SCC(=O)N2CCN(c3ccccc3)CC2)[nH]c1=O | 113% | 110% | 87.6% | 145% | 101% | 97.7% | 116% | 100% | 90.6% | 95.7% | 97.9% | 98.5% | 115% | 101% | 112% | 111% | 106% | 101% |  |  |
| COc1ccc(-c2nc3sc(-c4cc(OC)c(OC)c(OC)c4)nn3c2/C=C2/C(=O)Nc3ccc(F)cc32)cc1 | -10.8% (active) | -29.2% (active) | -33.4% (active) | -52.2% (active) | -15.7% (active) | 4.52% (active) | 96.7% | 20.6% | 18.6% | 13.3% | 21.9% | 3.01% (active) | -32.4% (active) | 6.67% (active) | -39.3% (active) | -60.9% (active) | 30.3% |  |  |  |
| O=C1c2c(Cl)c(Cl)c(Cl)c(Cl)c2C(=O)C2(Cl)CC=CCC12Cl (stereo not drawn) | -49.4% (active) | 24.4% | 17.9% | -92.5% (active) | -81% (active) | -15.1% (active) | 104% |  |  | -32.2% (active) | -34.9% (active) | 95.7% | -59.1% (active) | 105% | -58.7% (active) | -93.5% (active) | 46.7% | 32.7% |  |  |
| O=C(Nc1cccc(-n2cc(-c3ccncc3)c(-c3ccc(Cl)c(O)c3)n2)c1)c1ccccc1 | 67.9% | 79.3% | 83.1% | 109% | 53.2% | 90.3% | 72.3% | 67.5% |  | 60.5% | 50.9% | 115% |  | 80.1% | 88% | 82.1% | 48.4% | 62.7% | 69.5% |  |
| COc1ccc(-c2c(N)n[nH]c2-c2cc(OC)c3c(c2)OCCO3)cc1 | 64.8% | 88.7% | 92% | 71.3% |  | 70.3% | 71.4% | 73.7% | -6.97% (active) | 74.7% | 83.5% |  | 101% | 90.2% | 85.9% | 76.2% | 86.2% | 63.8% | 61.3% |  |
| COc1ccc(N=Cc2c(O)ccc3c2oc2cc(Cl)c(O)c(Cl)c23)cc1 | -1.58% (active) | 102% | 103% | 120% | 96.2% |  | 107% | 77.9% | 83% | 78.3% | 93.8% | 102% | 98.3% | 104% | 62.2% | 117% | 93.5% | 84.5% | 89.1% |  |
| O=[N+]([O-])c1cc(Cl)c2[nH]c3c(Cl)cc([N+](=O)[O-])cc3c2c1 |  | 2.7% (active) | -13.9% (active) | -23.1% (active) | -10.3% (active) | -34.1% (active) | -26.6% (active) | -39.9% (active) | 2.53% (active) | 3.11% (active) | -2.33% (active) | 9.08% (active) | -24.8% (active) | -11.9% (active) | 9.12% (active) | 16.8% |  | 6.85% (active) | -41.8% (active) | -10.2% (active) |
| CC1CCC(C)N(C)C1 (stereo not drawn) |  | 92.8% | 84.6% | 102% | 105% | 101% | 76.5% | 93.9% | 88.1% | 89.7% | 105% | 106% | 107% | 102% | 106% | 112% | 108% | 107% | 92.5% | 112% |
